High-throughput results: PubChem BioAssay, several laboratories
sPLA2-III inh – human group III sPLA2 inhibitors, primary screen, biochemical, QFRET, BODIPY PC-A2 liposome substrate; AID 743126, 2013; QFRET BODIPY PC-A2 liposome hydrolysis, fluorescence; inhibition, % at 12.2 µM; 0.56% of 370,000 active;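 active means inhibition above mean plus 3 SD of compounds lying within the high and low control bounds, cut at about 19% in these data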
AI-2 QS modul – Vibrio harveyi AI-2 quorum sensing modulators, primary screen, JMH597 strain, luminescence/OD600 ratio. Vibrio harveyi JMH597 AI-2 luminescence/OD600 ratio, 9 h; stronger effect = lower value; strain lacks LuxN and CqsS sensors; 0 = neutral-control median. activity change, % at 7.5 µM. 0.4% of 300,000 active. AID 2094, 2009; in the data active means activity change below about -75%, passing the limit was not always enough;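 further: luminescence divided by OD600 gain over 9 h not by final OD600 alone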
ARNT TACC3 PPI – disruptors of ARNT/TACC3 protein interaction, primary screen, biochemical, AlphaScreen, single concentration; 0.66% of 390,000 active; Transforming acidic coiled-coil-containing protein 3 (Homo sapiens), Q9Y6A5; AlphaScreen His-ARNT PAS-B/GST-TACC3 binding, luminescence; TACC3 fragment carries E629A point mutation; inhibition, % at 9.99 µM;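 active means mean inhibition of replicates at least 50% and at least half of replicates each reaching 50%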
Rin1-Abl PPI inh – inhibitors of Rin1-Abl protein binding, primary screen, biochemical, TR-FRET. inhibition, % at 7.35 µM. 0.4% of 360,000 active; in the data active means inhibition above about 5%, passing the limit was not always enough
ARNT Alpha ctr-1 – AlphaScreen signal interference compounds, dose response, artefact control for ARNT-TACC3 interaction inhibitor project, biochemical, luminescence, cherry-pick; AC50, µM (doses to about 68 µM); shares compounds with ARNT TACC3 PPI; 50% of 1,200 active; His-ARNT PASB-GST AlphaScreen artifact counter-screen;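 active means every separate test run was called active for a drop in luminescence, with AC50 within twice the top valid dose, actives reach about 71 µM in these data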
ARNT Alpha ctr-2 – AlphaScreen signal interference by compounds, dose response, artefact control for ARNT/TACC3 disruptor project, biochemical, dual-tagged ARNT, dry powder | Dual-tagged His-ARNT PASB-GST AlphaScreen artifact counter-screen | shares compounds with ARNT TACC3 PPI | AID 720564, 2013 | AC50, µM | 70% of 45 active;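 active means luminescence drop, with half-maximal potency fitted within twice the sample's top valid dose, cut at about 70 µM in these data; inactive means the rest, including signal moving the wrong way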
Hits are given with their value; n = inactive; x = no result given; + = active, no number. Shown are actives, neighbours in structure and some others; about 1.5% of the full set was active somewhere.

SMILES	sPLA2-III inh	AI-2 QS modul	ARNT TACC3 PPI	Rin1-Abl PPI inh	ARNT Alpha ctr-1	others
O=C(CSc1ccc(-c2ccccn2)nn1)NC1CCCCC1	n	n	54.9	n	25.6µM	ARNT Alpha ctr-2=19.8
COC(=O)c1[nH]c2ccc(C)cc2c1NC(=O)c1ccccc1[N+](=O)[O-]	n	n	54.3	n	n
CN/C=C1\C(=O)C(C)(C)Oc2ccc3ccc(=O)oc3c21	n	n	n	n	x
O=C(N[C@H]1CC[C@@H](CCn2cc(-c3ccccn3)nn2)O[C@@H]1CO)c1ccccc1	x	x	77	x	41µM
O=C(Nc1ccc2c(c1)OCO2)c1ccc2c(c1)OCO2	n	n	52.2	n	n
O=C(Nc1ccccc1F)N[C@H]1CC[C@@H](CCNS(=O)(=O)c2ccccc2)O[C@H]1CO	x	x	n	x	x
COc1ccc(NC(=O)N2c3ccc(OC)cc3C(C)=CC2(C)C)cc1	n	n	n	n	x
COc1ccc(C(c2nnnn2C2CCCC2)N2CCc3ccccc3C2)cc1OC (stereo not drawn)	n	n	58.0	n	n
O=S(=O)(N[C@H]1CC[C@H](CCn2cc(-c3ccccn3)nn2)O[C@@H]1CO)c1cccc(F)c1	x	x	78.5	x	34.2µM
Oc1c(CN2CCN(c3ccccc3)CC2)cc(Br)c2cccnc12	n	n	59.3	n	2.37µM
CCN(CC)CCCNc1nc2ccccc2c2[nH]c3ccc(OC)cc3c12	n	x	56.7	n	n
Cc1cccc(NC(=O)c2cc(-c3ccccc3)on2)n1	x	x	x	x	n
COc1ccc(-c2nnc(SCC(=O)NC3CC3)o2)cc1	n	x	+	n	n
C[C@H](CO)N1C[C@H](C)[C@H](CN(C)C(=O)c2ccccc2)Oc2cc(C3=CCCC3)ccc2S1(=O)=O	x	x	n	x	x
O=S(=O)(N[C@H]1CC[C@H](CCn2cc(-c3ccccn3)nn2)O[C@H]1CO)c1cccc(F)c1	x	x	67.0	x	43.2µM
CC(C)C#Cc1ccc2c(c1)O[C@@H](CN(C)C(=O)CN(C)C)[C@@H](C)CN([C@@H](C)CO)S2(=O)=O	x	x	99.5	x	n
O=C(Nc1ccccc1F)N1C[C@H]2[C@@H](c3ccccc31)[C@@H](CO)N2C(=O)C1CCOCC1	x	x	n	x	x
C[C@@H]1CN([C@@H](C)CO)C(=O)c2cc(NC(=O)c3ccncc3)ccc2O[C@@H](C)CCCCO[C@H]1CN(C)C(=O)C1CCCCC1	x	x	n	x	x
Cn1c(NC(=O)c2cc(-c3ccccc3)on2)nc2ccccc21	x	x	x	x	n
Cc1cc(C)c(NC(=O)CSc2nnc(-c3ccccn3)n2N)c(Cl)c1	n	n	54.2	n	n
COC(=O)Cc1cc(=O)n(-c2nc3ccccc3[nH]2)[nH]1	n	n	62	n	60µM	ARNT Alpha ctr-2=38
O=S(=O)(N[C@H]1CC[C@@H](CCn2cc(-c3cccc(F)c3)nn2)O[C@@H]1CO)c1ccccc1	x	x	n	x	x
Cc1ccc(S(=O)(=O)NCC[C@H]2CC[C@H](NS(=O)(=O)c3ccccc3Cl)[C@H](CO)O2)cc1	x	x	n	x	x
O=C(N[C@@H]1CC[C@H](CCn2cc(-c3ccccn3)nn2)O[C@H]1CO)c1ccncc1	x	x	57	x	31µM
COc1ccc(/C=N/Nc2nnc(Cc3ccc(OC)c(OC)c3)c(=O)[nH]2)cc1OC	n	n	n	n	x
SMILES	sPLA2-III inh	AI-2 QS modul	ARNT TACC3 PPI	Rin1-Abl PPI inh	ARNT Alpha ctr-1	others
CCCn1cc(NC(=O)c2cc(-c3ccccc3)on2)cn1	n	n	n	n	x
C[C@H]1CN([C@@H](C)CO)C(=O)c2cccc(NS(=O)(=O)c3ccc(Cl)cc3)c2O[C@@H]1CN(C)C(=O)Nc1ccc(C(F)(F)F)cc1	x	x	n	x	x
CN(CC(=O)O)Cc1nc2ccccc2[nH]1	n	n	88	n	51µM
CC1=C(SCc2ccccc2)C(=O)c2ccccc2C1=O	n	x	24	n	55µM
C[C@H](CO)N1C[C@H](C)[C@H](CN(C)C(=O)c2ccc3c(c2)OCO3)Oc2cc(-c3cncnc3)ccc2S1(=O)=O	x	x	n	x	x
c1ccc(-n2cnnc2SCc2cn3ccsc3n2)cc1	n	n	n	n	x
O=C(N[C@@H]1CC[C@@H](CCn2cc(-c3ccccn3)nn2)O[C@H]1CO)c1ccccc1	x	x	74	x	41µM
CN(C(=O)c1ccc2c(c1)CCN2S(C)(=O)=O)c1ccccc1	n	n	n	n	x
COc1ccc(NC(=O)Nc2ccc3c(c2)CC(=O)N([C@@H](C)CO)C[C@@H](C)[C@H](CN(C)Cc2ccc(Oc4ccccc4)cc2)O3)cc1	x	x	58.3	x	20µM
C[C@@H]1CN([C@H](C)CO)C(=O)c2cccc(NC(=O)Nc3ccccc3)c2O[C@@H]1CN(C)Cc1ccc2c(c1)OCO2	x	x	n	x	x
O=C(N[C@H]1CC[C@H](CCn2cc(-c3ccccn3)nn2)O[C@@H]1CO)c1ccc(F)cc1	x	x	59	x	59µM
COc1ccccc1C(=O)Nc1ccccc1N1CCCCC1	n	n	14.1	n	n
O=C(Nc1cccc(F)c1)N1CCCCN2[C@H](C1)[C@@H](c1ccc(-c3ccccc3F)cc1)[C@@H]2CO	x	x	n	x	x
O=C(CSc1ccc(-c2ccccn2)nn1)NCc1ccccc1	n	n	102.1	n	41.1µM
COc1cccc(CNC(=O)C[C@H]2CC[C@H]3[C@H](COc4ccc(NC(C)=O)cc4C(=O)N3C)O2)c1	x	x	n	x	x
CO[C@@H]1CN(C)C(=O)c2ccc(NC(=O)c3ccccc3F)cc2OC[C@H](C)N(C(C)=O)C[C@@H]1C	x	x	n	x	x
COc1ccc(NC(=O)CSc2nnc(-c3ccccn3)n2N)cc1Cl	n	n	n	n	x
COCC(=O)N1C[C@@H](C)[C@@H](OC)CN(C)C(=O)c2cc(NC(=O)c3ccc(F)cc3)ccc2OC[C@@H]1C	x	x	n	x	x
C[C@@H]1CN([C@@H](C)CO)C(=O)Cc2cc(NC(=O)Nc3ccc(C(F)(F)F)cc3)ccc2O[C@@H]1CN(C)S(C)(=O)=O	x	x	n	x	x
O=C(c1cc(-c2ccccc2)on1)N1CCC(N2CCOCC2)CC1	x	x	x	x	n
CCCCCOc1ccc(NC(=O)CSc2cccc3cccnc23)cc1	n	n	58.0	n	63.4µM
Cc1c(NC(=O)c2cccnc2C(=O)O)cccc1C(=O)O	n	n	34	n	n
NNc1nnc(-c2ccccc2)c(-c2ccccc2)n1	n	n	52.3	n	50.5µM
C#CCOCCOCCOCCNc1nc(N2CCN(C(=O)[C@H](CCCCN)n3cc([C@@H](N)CC(N)=O)nn3)CC2)nc(N2CCN(C(=O)[C@H](CCCCN)n3cc([C@@H](N)CC(N)=O)nn3)CC2)n1	n	x	59.8	n	n
CN(C)CCCNC(=O)C[C@@H]1CC[C@@H]2[C@H](COc3ccc(NS(C)(=O)=O)cc3C(=O)N2C)O1	x	x	n	x	x
